Screening results: PubChem BioAssay, National Center for Advancing Translational Sciences (NCATS)
Cycloheximide cs: Cycloheximide Counterscreen for Small Molecule Inhibitors of Shiga Toxin; cell reporter, cycloheximide protein synthesis inhibition counterscreen; max response, %; hit rate 12% among 300,000; AID 2314, 2010; in the data active = max response mostly above about 13%, no sharp cut-off; inactive = mostly below about 14%; also: read at 38.3 µM for the half of the compounds with a filed dose; 0% is about no effect
Shiga inhibitor: A qHTS for Small Molecule Inhibitors of Shiga Toxin; inhibition, % at 38.7 µM; Vero cells, Shiga toxin protein synthesis inhibition reporter; hit rate 9.2% among 290,000; in the data active = inhibition mostly above about 28%, no sharp cut-off; inactive = mostly below about 43%; also: 0% is about no effect
Giardia FBPA inh: qHTS Assay for Inhibitors of Fructose-1,6-bisphosphate Aldolase from Giardia Lamblia; purified Giardia FBPA; A8B2U2; hit rate 0.71% among 290,000; AID 2451, 2010; Potency, µM (series often up to 59.6 µM), without a hit: at the highest dose activity, negative = inhibition, hits mostly inhibitors; also: potency is read from the fitted curve at half-maximal effect; % is scaled to controls: 0 for no effect and ±100 for the full control effect; nearly all actives have a fitted effect of over 55% in size
Target sequence (A8B2U2 whole entry, looked up): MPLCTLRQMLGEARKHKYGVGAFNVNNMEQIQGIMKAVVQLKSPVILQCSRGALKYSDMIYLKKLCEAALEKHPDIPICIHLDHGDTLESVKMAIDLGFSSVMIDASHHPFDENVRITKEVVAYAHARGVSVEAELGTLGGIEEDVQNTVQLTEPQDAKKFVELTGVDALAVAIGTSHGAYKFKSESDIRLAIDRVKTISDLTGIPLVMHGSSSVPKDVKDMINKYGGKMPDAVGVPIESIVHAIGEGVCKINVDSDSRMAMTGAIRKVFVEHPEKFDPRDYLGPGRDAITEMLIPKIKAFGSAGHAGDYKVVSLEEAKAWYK
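40 nM FBPA preincubated 10 min at RT with compound (up to 57.5 uM final), then substrate plus GAPDH/TPI/NAD/arsenate coupling and diaphorase/resazurin added. Fluorescence read after 20 min at RT, 525/598 nm.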
RE007 growth inh: qHTS Assay for Inhibitors of the HIV-1 protein Vpr | S. pombe RE007 Vpr strain, BacTiter-Glo ATP luminescence, 24 h | Potency, µM (series often up to 92.2 µM), for the others: at the highest dose activity change, negative = less growth, actives largely listed as inhibitors | hit rate 0.21% among 360,000; active = well fitted falling curve with a large enough effect; inconclusive = small, poorly fitted or top-dose-only effect; inactive = no such curve, though single readings can be large or run the other way; also: potency is read from the fitted curve at half-maximal effect; % is scaled to controls: 0 for no effect and ±100 for the full control effect; nearly all actives have a fitted effect of over 50% in size
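Fission yeast RE007 carrying one integrated HIV-1 vpr copy, seeded at OD 0.01 in PMG+AL medium with 23 nL pinned compound. Grown 24 h at 30 degrees; viability read by BacTiter-Glo luminescence after 5 min.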
LmPK inh: qHTS Assay for Inhibitors of Leishmania Mexicana Pyruvate Kinase (LmPK). purified LmPK, Kinase-Glo ATP luminescence, 1 h. Potency, µM (doses to about 57.5 µM), inactives show top-dose activity change, negative = inhibition, actives largely listed as inhibitors. hit rate 0.37% among 290,000. AID 1721, 2009; also: potency is read from the fitted curve at half-maximal effect; % is scaled to controls: 0 for no effect and ±100 for the full control effect
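0.1 nM LmPK, 0.5 mM PEP, 0.1 mM ADP; 50 mM imidazole pH 7.2, 7 mM MgCl2, 50 mM KCl; 1 h RT. Kinase-Glo luminescence readout, normalized to no-enzyme (full inhibition) and uninhibited wells.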
Tb PYK inh: qHTS of Trypanosoma Brucei Inhibitors; pyruvate kinase (Trypanosoma brucei), Q57TT1; TbPYK enzyme, Kinase-Glo Plus ATP luminescence, 45 min; Potency, µM (top dose mostly 76.8 µM), for inactives: top-dose activity, negative = inhibition, hits mostly inhibitors; hit rate 0.12% among 410,000; also: potency is read from the fitted curve at half-maximal effect; % is scaled to controls: 0 for no effect and ±100 for the full control effect; nearly all actives have a fitted effect of over 50% in size
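Enzyme and substrate buffer are dispensed first and compound is pin-transferred. ADP at 130 uM final then starts the reaction, which runs 45 min at room temperature. Detection reagent is added for 10 min before luminescence is imaged.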
Starred values were filed as active, the others as inactive; ? = inconclusive; . = no result shown; + = active, no number; [ ] = remark or other dose. Shown is part of a subset that was picked to be rich in hits. Unless noted, calls follow the shape of the dose curve; as a rule, active = well fitted curve in the direction sought with a large enough effect; inconclusive = small, poorly fitted or top-dose-only effect, or another doubt; inactive = no such curve, though single readings can be large; an effect the other way counts as inactive or inconclusive.

SMILES	Cycloheximide cs	Shiga inhibitor	Giardia FBPA inh	RE007 growth inh	LmPK inh	Tb PYK inh
COc1ccc(-c2c(C)c3ccc(O)cc3oc2=O)cc1	53*	50*	4%	9%	-9%	-4%
O=C(CSc1cccc[n+]1[O-])Nc1ccccc1C(F)(F)F	.	.	.	1%	.	-4%
O=C(CCNC(=O)c1ccc([N+](=O)[O-])cc1)Nc1nccs1	-3	-5	1%	19%	1%	4%
COc1ccc([C@H]2CC(=O)c3c(O)cc(O)cc3O2)cc1O	23*	57	10%	2%	3%	-9%
O=C(NNC(=S)NC(=O)c1cccnc1)c1ccc(F)cc1	28*	39*	?	9%	3%	-20%
Cc1ccc(CNC(=O)c2cc3c(=O)n4cccc(C)c4nc3s2)cc1	.	.	.	.	.	5%
O=[N+]([O-])c1ccc(O)c(C=Nc2ccc3nc(-c4ccccc4)[nH]c3c2)c1	28*	70*	7%	?	-21%	0%
Cc1ccccc1-n1c(SCc2cc(=O)n3ccccc3n2)nc2[nH]ncc2c1=O	-1	-16	-1%	15%	-2%	-1%
CCOc1ccc(Nc2nn(-c3ccc(OC(F)(F)F)cc3)nc2C(C)=O)cc1	.	.	.	.	.	-13%
CCOc1ccc(Cl)cc1/C=N/NC(=O)c1ccccc1	29*	65*	0%	7%	6%	1%
COc1cccc2sc3ccc(C#Cc4ccc(N)cc4)cc3c(=O)c12	41*	57*	-2%	-4%	-4%	3%
O=[N+]([O-])c1ccc2nc(C3CCCCC3)[nH]c2c1	18*	46*	-11%	0%	2%	-2%
COc1cccc(NC(=S)N2CCCC2c2ccc(OC)c(OC)c2)c1 (configuration not stated)	33*	52*	2%	0%	14%	-9%
Cc1nc(SCc2ccc(OCCC(C)C)cc2)n[nH]1	49*	154*	-7%	?	1%	0%
C#CCOc1ccc(-c2nnc(Nc3ccc(NC(C)=O)cc3)c3ccccc23)cc1	.	.	.	.	.	-7%
Cc1ccc(NC(=O)c2ccc3ccccc3n2)nc1	38*	115*	-15%	?	-3%	-9%
CCCC(=O)Nc1ccc(-c2nc3cc(C)c(C)cc3o2)cc1	35*	119*	8%	7%	-4%	-1%
O=C(O)c1ccc2nc(-c3cc4cc(F)ccc4oc3=O)[nH]c2c1	.	.	.	.	.	-12%
CCC(=O)N1CCc2cc(-c3csc(NC(=O)c4ccco4)n3)ccc21	28*	55	-15%	-5%	-7%	0%
Oc1ccc(Cl)cc1C1=Nc2ccccc2N=C(c2ccccc2)C1	.	.	.	.	.	0%
Brc1ccc(-c2cn3cccnc3n2)cc1	35*	75*	-6%	0%	0%	-10%
CCOc1ccccc1/C=N/NC(=O)c1cccc(S(=O)(=O)N(CC)CC)c1	-2	-3	?	-3%	-2%	2%
C=CCNc1sc(C(=O)c2ccc(C)cc2)c(N)c1C#N	-6	-10	-1%	14%	2%	4%
O=C(COc1ccc2c(c1)OCO2)Nc1nccs1	28	58*	-1%	1%	14µM*	?
COc1ccc(-c2nnc(SC(C)C(=O)Nc3cccc(Cl)c3)o2)cc1 (configuration not stated)	25	66*	-6%	4%	3%	-6%
SMILES	Cycloheximide cs	Shiga inhibitor	Giardia FBPA inh	RE007 growth inh	LmPK inh	Tb PYK inh
Cc1ccc(-c2nnc(SCC(=O)NC(=O)Nc3ccc(C)cc3C)n2N)cc1	10	4	0%	-2%	4%	-3%
COc1ccc(-c2n[nH]c(=S)n2/N=C/C=C\c2ccccc2OC)cc1	-3	-10	24%	6%	-1%	-52%
Cc1ccc(CN(C(=O)COc2ccccc2Cl)c2ccccn2)o1	.	.	.	.	.	-22%
CC1(C)Oc2cc3oc(=O)ccc3cc2C[C@@H]1O	.	.	.	-16%	.	5%
COc1ccccc1N1CCN(c2nc3ccc(C)cc3n3nnnc23)CC1	.	.	.	.	.	5%
CCCCc1nc2cc(C(=O)NCc3nccn3CC)ccc2o1	50*	37*	-28%	-10%	-2%	7%
COc1ccc(C(=O)CSc2cc(C)[nH]c(=O)n2)cc1	40*	64*	-12%	-5%	0%	1%
COc1ccc(-c2csc(Nc3ccccc3)n2)cc1	29*	97*	-12%	-6%	-6%	3%
CC(C)=CCC[C@](C)(O)C1CC[C@]2(C)[C@@H]1CC[C@@H]1[C@@]3(C)CCC(=O)C(C)(C)[C@@H]3CC[C@]12C (some centres not stated)	-6	-4	2%	.	.	.
O=C(CSc1ccccn1)c1ccc(F)cc1	34*	58*	-7%	-19%	9%	-26%
CC[C@@H](C(=O)[C@@H](C)[C@@H](O)[C@H](C)CCc1ccc(C)c(O)c1C(=O)O)C1O[C@](CC)(C2CC[C@](O)(CC)[C@H](C)O2)C[C@@H]1C (some centres not stated)	-2	15	9%	.	.	.
O=C(COc1ccc(Br)cc1Cl)NC1CCCCC1	36*	+	5%	4%	2%	-4%
CC1CCC(NC(=O)CNC(=O)c2cccs2)CC1 (configuration not stated)	45*	116*	.	11%	-10%	5%
O=C(NCc1cccnc1)c1cccc(S(=O)(=O)N2CCCC2)c1	52*	-19	1%	-16%	4%	-1%
COc1ccc(C(=O)NC(C)CCc2ccccc2)cc1 (configuration not stated)	19*	.	12%	16%	0%	-4%
CCn1c(C(=O)NCCc2ccc(S(N)(=O)=O)cc2)cc2sc(Cl)cc21	.	.	.	.	.	-5%
Cc1c(C(=O)O)cccc1-c1ccc(/C=N/Nc2ccc(Br)cc2)o1	106*	140*	-14%	?	8%	-13%
COc1ccc(CCNc2nc3cc(OC)c(OC)cc3c3nc(-c4ccccc4)nn23)cc1OC	.	.	.	.	.	1%
Oc1ccc(N=Nc2c(O)ccc3ccccc23)cc1	32*	-36	?	?	-18%	-5%
CC(C)C1=NN(C(=O)c2ccccc2)C(O)(C(C)(C)C)C1 (configuration not stated)	29*	21	9%	5%	0%	-3%
N#Cc1cccc(NC(=O)N2CCCC3(CCN(C(=O)c4cccc(F)c4)CC3)C2)c1	.	.	-5%	.	.	-6%
Cc1nc2cnc(N(C)C)nc2n(C[C@H]2CCCO2)c1=O	.	.	1%	.	.	.
COc1ccc2c(c1)NP(=S)(Oc1ccccc1)N2 (configuration not stated)	64*	86*	?	-1%	?	-9%
Cn1nc(C(=O)NCc2cccc(Cl)c2)c2c1-c1ccccc1SC2	.	.	.	.	.	-3%
COc1cccc([C@@H]2Oc3ccc(OC)cc3C[C@H]2OC(=O)NCc2ccco2)c1	.	.	4%	.	.	.
O=C(Cn1c(=O)sc2ccccc21)NCc1ccccn1	18*	54*	1%	-2%	0%	-1%
O=c1[nH]c(-c2ccccc2)nnc1-c1ccccc1	18*	25	-7%	-4%	-21%	0%
CCOC(=O)C[C@@H](C(=O)OCC)[C@@H]1CCCCC1=O	.	.	-8%[12.9 µM]	.	.	.
CN(C)C(=O)c1nc2ccccc2s1	28*	74*	8%	9%	0%	5%
